Reference: the supplement of paper PMC10849652
Targets with a hit are over-represented here; the source holds about 8,800 in all. About 0.5% of all pairs of compound and target were hits.

How the values were obtained:
Test in all cases: log2 fold change, soluble protein after heating vs DMSO (PISA); higher = thermal stabilisation; K562 lysate, 10 uM; active = over 0.2 and 3.5 SD of the protein, either way, in both replicates (recomputed)
[1] = compound: NCC(=O)Nc1ccc(-n2nc(C(F)(F)F)cc2-c2ccc3c(ccc4ccccc43)c2)cc1
In short: (§1)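 K562 pellets were dounce-homogenised in PBS pH 7.4 with 1 mM MgCl2, and the crude extract at 1 mg/mL protein was treated with 10 μM compound for 30 min. Aliquots were heated for 3 min across 48°C-58°C, pooled, and brought to 0.5% NP-40 at 4°C; soluble protein was the supernatant after 21,000xg for 90 min. Soluble protein was quantified by TMTpro 16plex LC-MS/MS with channel sums equalised, and reported as log2 fold change in thermal stability against DMSO controls, with values from duplicates.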

vorinostat = compound: O=C(CCCCCCC(=O)Nc1ccccc1)NO [vorinostat]
In short: as §1

silmitasertib = compound: O=C(O)c1ccc2c(c1)nc(Nc1cccc(Cl)c1)c1ccncc12 [silmitasertib]
In short: as §1

[2] = compound: O=C1NC(=O)C(c2cnc3ccccn23)=C1c1cn2c3c(cc(F)cc13)CN(C(=O)N1CCCCC1)CC2
In short: as §1

entospletinib = compound: c1cn2cc(-c3ccc4cn[nH]c4c3)nc(Nc3ccc(N4CCOCC4)cc3)c2n1 [entospletinib]
In short: as §1

Measured: log2 fold change

LRIF1 (UniProt Q5T3J3)
inactive: [1] 0.079 | vorinostat 0.082 | silmitasertib -0.11 | [2] -0.024 | entospletinib 0.001

MARK2 (UniProt E9PC69)
active: silmitasertib 0.486
inactive: [1] 0.026 | vorinostat -0.167 | [2] 0.006 | entospletinib 0.153

LYN (UniProt P07948)
inactive: [1] 0.025 | vorinostat -0.305 | silmitasertib -0.058 | [2] -0.108 | entospletinib 0.149

MINDY1 isoform 3 (UniProt Q8N5J2)
inactive: [1] -0.097 | vorinostat -0.186 | silmitasertib 0.144 | [2] 0.166 | entospletinib -0.052

KIF11 (UniProt P52732)
active: vorinostat -0.252
inactive: [1] -0.013 | silmitasertib 0.016 | [2] -0.033 | entospletinib 0.001

MED13L (UniProt Q71F56)
active: vorinostat -0.253
inactive: [1] -0.057 | silmitasertib 0.017 | [2] 0.017 | entospletinib -0.052

MLST8 (UniProt Q9BVC4)
inactive: [1] 0.006 | silmitasertib 0.104 | [2] 0.046 | entospletinib 0.043
active: vorinostat -0.357

MAPK12 (UniProt P53778)
inactive: [1] 0 | vorinostat 0.181 | silmitasertib -0.027 | [2] -0.067 | entospletinib -0.027

MMS22L (UniProt Q6ZRQ5)
active: vorinostat -0.508
inactive: [1] 0.022 | silmitasertib 0.016 | [2] 0.138 | entospletinib 0.069

MAPK3 (UniProt P27361)
inactive: [1] -0.016 | vorinostat -0.005 | silmitasertib 0.02 | [2] 0.038 | entospletinib -0.013

KIF22 (UniProt Q14807)
inactive: [1] 0.069 | vorinostat 0.158 | silmitasertib -0.128 | [2] 0.156 | entospletinib 0.001

MOCS3 (UniProt O95396)
inactive: [1] 0.062 | silmitasertib -0.012 | [2] 0.053 | entospletinib 0.035
active: vorinostat -0.458

LPIN1 isoform 7 (UniProt Q14693)
inactive: [1] 0.052 | silmitasertib -0.014 | [2] 0.004 | entospletinib -0.193
active: vorinostat -0.489

MAPKAPK5 (UniProt Q8IW41)
inactive: [1] -0.012 | vorinostat 0.07 | silmitasertib 0.002 | [2] 0.052 | entospletinib 0.028

MICU1 isoform 3 (UniProt Q9BPX6)
inactive: [1] -0.085 | vorinostat -0.133 | silmitasertib 0.065 | [2] -0.003 | entospletinib -0.019

MBD2 (UniProt Q9UBB5)
inactive: [1] 0.018 | silmitasertib 0.017 | [2] -0.022 | entospletinib 0.022
active: vorinostat -0.244

KIF4A (UniProt O95239)
UniProt O95239, sequence (O95239 whole entry, looked up): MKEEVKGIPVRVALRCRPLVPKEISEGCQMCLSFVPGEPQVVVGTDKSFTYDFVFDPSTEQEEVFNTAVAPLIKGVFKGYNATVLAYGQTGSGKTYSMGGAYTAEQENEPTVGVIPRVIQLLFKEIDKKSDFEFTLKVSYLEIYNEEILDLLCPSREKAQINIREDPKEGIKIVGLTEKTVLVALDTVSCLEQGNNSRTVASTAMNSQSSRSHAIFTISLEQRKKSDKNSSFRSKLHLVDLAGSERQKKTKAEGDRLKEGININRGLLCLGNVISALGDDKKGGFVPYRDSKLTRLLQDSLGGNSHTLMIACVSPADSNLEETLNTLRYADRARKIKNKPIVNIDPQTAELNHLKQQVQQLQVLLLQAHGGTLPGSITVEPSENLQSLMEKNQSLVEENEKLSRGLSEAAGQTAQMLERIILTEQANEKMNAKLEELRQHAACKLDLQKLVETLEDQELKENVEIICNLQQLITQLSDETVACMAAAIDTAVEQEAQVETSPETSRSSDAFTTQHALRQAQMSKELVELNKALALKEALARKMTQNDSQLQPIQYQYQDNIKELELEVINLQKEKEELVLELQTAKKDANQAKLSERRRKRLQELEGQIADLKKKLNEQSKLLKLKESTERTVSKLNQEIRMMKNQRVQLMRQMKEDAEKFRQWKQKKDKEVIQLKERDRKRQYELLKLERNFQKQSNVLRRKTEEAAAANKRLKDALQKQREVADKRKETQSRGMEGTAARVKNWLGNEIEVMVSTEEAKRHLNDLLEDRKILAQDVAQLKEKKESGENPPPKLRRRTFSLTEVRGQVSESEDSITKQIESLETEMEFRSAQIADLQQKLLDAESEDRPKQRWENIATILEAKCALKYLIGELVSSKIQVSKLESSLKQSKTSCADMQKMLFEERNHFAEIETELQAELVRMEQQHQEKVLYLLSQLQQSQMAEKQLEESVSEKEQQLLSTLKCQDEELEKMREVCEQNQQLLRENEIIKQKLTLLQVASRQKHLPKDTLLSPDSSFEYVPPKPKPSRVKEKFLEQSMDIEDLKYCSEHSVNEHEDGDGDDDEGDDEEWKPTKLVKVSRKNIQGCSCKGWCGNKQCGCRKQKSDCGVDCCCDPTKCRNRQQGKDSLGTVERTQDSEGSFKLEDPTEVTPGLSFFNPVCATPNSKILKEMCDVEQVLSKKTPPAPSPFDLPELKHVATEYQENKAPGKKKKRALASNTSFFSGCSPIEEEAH
inactive: [1] -0.017 | silmitasertib 0.017 | [2] 0.013 | entospletinib 0.001
active: vorinostat -0.445

MGAT5 (UniProt Q09328)
inactive: [1] 0.054 | vorinostat 0.139 | silmitasertib -0.014 | [2] 0.013 | entospletinib 0.063

KIF14 (UniProt Q15058)
active: vorinostat -0.286
inactive: [1] 0.082 | silmitasertib -0.016 | [2] -0.019 | entospletinib -0.055

MAP4K2 (UniProt Q12851)
inactive: [1] 0.03 | vorinostat -0.263 | silmitasertib 0.064 | [2] -0.104 | entospletinib 0.15

LDAH isoform 2 (UniProt Q9H6V9)
inactive: [1] -0.017 | vorinostat -0.13 | silmitasertib 0.064 | [2] 0.033 | entospletinib -0.029

KRAS (UniProt P01116)
inactive: [1] 0.033 | vorinostat 0.129 | silmitasertib 0.022 | [2] -0.072 | entospletinib -0.021

KLC2 (UniProt Q9H0B6)
inactive: [1] 0.01 | silmitasertib -0.005 | [2] -0.061 | entospletinib 0.034
active: vorinostat -0.348

LRCH3 (UniProt Q96II8)
active: vorinostat -0.535
inactive: [1] 0.053 | silmitasertib 0.048 | [2] -0.03 | entospletinib -0.009

LIG3 (UniProt P49916)
inactive: [1] -0.061 | silmitasertib 0.018 | [2] -0.012 | entospletinib -0.004
active: vorinostat -0.411

MAST2 (UniProt Q6P0Q8)
inactive: [1] 0.062 | vorinostat -0.166 | silmitasertib 0.055 | [2] -0.013 | entospletinib -0.189

LBR (UniProt Q14739)
inactive: [1] -0.121 | vorinostat 0.17 | silmitasertib -0.001 | [2] -0.076 | entospletinib -0.009

MIF (UniProt P14174)
inactive: [1] 0.048 | vorinostat -0.055 | silmitasertib 0.065 | [2] -0.009 | entospletinib 0.064

MAP2K5 (UniProt Q13163)
UniProt Q13163, sequence (Q13163 whole entry, looked up): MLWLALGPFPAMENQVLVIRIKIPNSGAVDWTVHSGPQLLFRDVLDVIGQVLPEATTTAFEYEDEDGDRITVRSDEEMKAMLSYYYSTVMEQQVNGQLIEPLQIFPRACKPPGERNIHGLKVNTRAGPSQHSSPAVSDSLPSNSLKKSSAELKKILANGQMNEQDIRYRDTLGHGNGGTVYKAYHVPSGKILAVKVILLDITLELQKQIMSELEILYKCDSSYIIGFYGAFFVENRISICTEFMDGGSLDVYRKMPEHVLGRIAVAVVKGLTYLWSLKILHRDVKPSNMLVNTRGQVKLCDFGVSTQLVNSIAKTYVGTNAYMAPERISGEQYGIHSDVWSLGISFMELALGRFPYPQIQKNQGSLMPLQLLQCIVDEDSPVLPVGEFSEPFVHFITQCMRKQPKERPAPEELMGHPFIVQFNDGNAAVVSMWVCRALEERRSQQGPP
inactive: [1] -0.111 | vorinostat -0.293 | silmitasertib -0.123 | [2] 0.023 | entospletinib 0.065

MORF4L1 isoform 2 (UniProt Q9UBU8)
inactive: [1] 0.013 | vorinostat 0.058 | silmitasertib -0.002 | [2] 0.015 | entospletinib 0.018

MAPKAPK3 (UniProt Q16644)
UniProt Q16644, sequence (Q16644 whole entry, looked up): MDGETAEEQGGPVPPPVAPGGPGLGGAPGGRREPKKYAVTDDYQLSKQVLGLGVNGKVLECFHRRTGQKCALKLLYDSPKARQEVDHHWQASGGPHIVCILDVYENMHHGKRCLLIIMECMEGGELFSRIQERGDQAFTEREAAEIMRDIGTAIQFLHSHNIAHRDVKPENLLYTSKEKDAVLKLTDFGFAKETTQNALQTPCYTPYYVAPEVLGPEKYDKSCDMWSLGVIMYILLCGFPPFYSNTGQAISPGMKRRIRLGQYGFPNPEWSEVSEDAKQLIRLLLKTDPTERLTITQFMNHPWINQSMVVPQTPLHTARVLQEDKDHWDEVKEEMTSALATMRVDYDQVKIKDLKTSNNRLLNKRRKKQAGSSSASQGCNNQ
active: vorinostat -0.43
inactive: [1] -0.063 | silmitasertib -0.001 | [2] 0.162 | entospletinib -0.049

MAP2K3 isoform 3 (UniProt P46734)
inactive: [1] -0.033 | silmitasertib 0.149 | [2] 0.025 | entospletinib 0.072
active: vorinostat -0.577

MON2 isoform 5 (UniProt Q7Z3U7)
inactive: [1] 0.021 | silmitasertib 0.021 | [2] 0 | entospletinib 0.005
active: vorinostat -0.525

LIMK2 isoform 3 (UniProt P53671)
UniProt P53671, sequence (P53671 whole entry, looked up): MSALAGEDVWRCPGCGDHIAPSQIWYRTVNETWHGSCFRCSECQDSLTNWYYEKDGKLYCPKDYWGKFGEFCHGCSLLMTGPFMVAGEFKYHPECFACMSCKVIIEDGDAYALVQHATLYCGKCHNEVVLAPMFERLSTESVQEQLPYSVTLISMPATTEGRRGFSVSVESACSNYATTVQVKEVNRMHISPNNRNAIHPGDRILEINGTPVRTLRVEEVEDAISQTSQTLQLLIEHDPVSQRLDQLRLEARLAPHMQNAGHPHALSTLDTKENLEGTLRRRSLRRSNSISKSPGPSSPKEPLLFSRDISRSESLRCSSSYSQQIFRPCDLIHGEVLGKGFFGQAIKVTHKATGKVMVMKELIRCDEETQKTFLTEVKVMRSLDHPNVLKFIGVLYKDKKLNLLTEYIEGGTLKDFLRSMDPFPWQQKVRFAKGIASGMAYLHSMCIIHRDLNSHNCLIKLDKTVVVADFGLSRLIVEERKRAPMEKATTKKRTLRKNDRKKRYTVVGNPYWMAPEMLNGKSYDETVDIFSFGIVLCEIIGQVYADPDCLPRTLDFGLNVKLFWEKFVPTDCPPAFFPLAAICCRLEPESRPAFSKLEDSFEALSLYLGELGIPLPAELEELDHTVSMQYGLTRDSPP
inactive: [1] -0.011 | vorinostat -0.21 | silmitasertib 0.114 | [2] 0.021 | entospletinib -0.055

MOSPD2 (UniProt Q8NHP6)
UniProt Q8NHP6, sequence (Q8NHP6 whole entry, looked up): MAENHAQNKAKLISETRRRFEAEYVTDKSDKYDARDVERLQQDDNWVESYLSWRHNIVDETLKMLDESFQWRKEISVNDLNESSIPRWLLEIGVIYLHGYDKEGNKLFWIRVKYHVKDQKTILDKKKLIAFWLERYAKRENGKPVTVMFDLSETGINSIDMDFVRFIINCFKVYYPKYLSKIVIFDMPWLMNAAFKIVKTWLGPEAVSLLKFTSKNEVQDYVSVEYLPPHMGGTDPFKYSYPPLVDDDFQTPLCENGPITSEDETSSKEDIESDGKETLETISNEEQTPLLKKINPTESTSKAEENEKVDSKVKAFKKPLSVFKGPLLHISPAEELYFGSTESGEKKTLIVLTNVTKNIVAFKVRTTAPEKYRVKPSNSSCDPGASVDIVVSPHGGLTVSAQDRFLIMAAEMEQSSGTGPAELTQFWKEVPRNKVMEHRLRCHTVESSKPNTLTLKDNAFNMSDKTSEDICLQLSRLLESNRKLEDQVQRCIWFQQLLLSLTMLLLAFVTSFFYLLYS
active: [1] -0.364
inactive: vorinostat 0.039 | silmitasertib 0.071 | [2] -0.02 | entospletinib -0.074

MLLT11 (UniProt Q13015)
inactive: [1] 0.08 | vorinostat 0.104 | silmitasertib -0.203 | [2] -0.016 | entospletinib 0.034

MAN2B2 (UniProt Q9Y2E5)
inactive: vorinostat 0.117 | silmitasertib -0.014 | [2] -0.005 | entospletinib 0.019

KRI1 (UniProt Q8N9T8)
inactive: [1] 0.085 | silmitasertib -0.023 | [2] -0.007 | entospletinib -0.07
active: vorinostat -0.285

LIMK1 (UniProt P53667)
inactive: [1] -0.127 | [2] 0.281 | entospletinib 0.027

MRPL12 (UniProt P52815)
inactive: [1] -0.07 | vorinostat 0.116 | silmitasertib -0.023 | [2] 0 | entospletinib -0.152

MAPK7 (UniProt Q13164)
inactive: vorinostat -0.102 | silmitasertib 0 | [2] -0.01 | entospletinib 0.029

MAP4K5 (UniProt Q9Y4K4)
UniProt Q9Y4K4, sequence (Q9Y4K4 whole entry, looked up): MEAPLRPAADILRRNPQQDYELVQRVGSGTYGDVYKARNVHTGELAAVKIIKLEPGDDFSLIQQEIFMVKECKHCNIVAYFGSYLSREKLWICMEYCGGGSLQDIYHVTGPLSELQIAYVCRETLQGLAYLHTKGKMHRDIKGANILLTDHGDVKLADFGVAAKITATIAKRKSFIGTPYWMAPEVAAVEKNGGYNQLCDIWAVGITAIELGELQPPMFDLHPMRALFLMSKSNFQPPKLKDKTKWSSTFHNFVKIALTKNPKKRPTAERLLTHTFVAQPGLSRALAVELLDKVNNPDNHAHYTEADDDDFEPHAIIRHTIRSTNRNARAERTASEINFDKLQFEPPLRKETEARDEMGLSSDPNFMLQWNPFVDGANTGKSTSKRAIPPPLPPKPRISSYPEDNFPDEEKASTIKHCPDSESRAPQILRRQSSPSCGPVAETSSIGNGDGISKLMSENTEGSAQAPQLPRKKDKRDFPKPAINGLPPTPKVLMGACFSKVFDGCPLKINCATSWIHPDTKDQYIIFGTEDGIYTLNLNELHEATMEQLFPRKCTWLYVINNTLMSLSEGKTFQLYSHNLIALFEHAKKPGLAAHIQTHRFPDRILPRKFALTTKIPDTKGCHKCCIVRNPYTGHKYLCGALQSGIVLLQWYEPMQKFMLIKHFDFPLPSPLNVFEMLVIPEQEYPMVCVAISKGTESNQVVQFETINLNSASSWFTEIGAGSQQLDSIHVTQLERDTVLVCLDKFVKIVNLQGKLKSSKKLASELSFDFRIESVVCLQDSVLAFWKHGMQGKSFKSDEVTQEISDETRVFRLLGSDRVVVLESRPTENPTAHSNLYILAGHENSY
inactive: [1] -0.072 | vorinostat -0.218 | silmitasertib -0.008 | [2] -0.07 | entospletinib 0

MRPL30 isoform 2 (UniProt Q8TCC3)
inactive: vorinostat 0.041 | silmitasertib -0.023 | [2] -0.012 | entospletinib -0.046

KRAS isoform 2 (UniProt P01116)
inactive: vorinostat 0.068 | silmitasertib -0.015 | [2] -0.045 | entospletinib -0.129

MAP3K4 isoform 2 (UniProt Q9Y6R4)
inactive: [2] 0.034

MPZL1 (UniProt O95297)
inactive: [1] -0.059 | vorinostat 0.022 | silmitasertib -0.004 | [2] 0.021 | entospletinib 0.017

KIF21A (UniProt H0YI78)
inactive: vorinostat -0.113 | silmitasertib -0.016

MED25 isoform 3 (UniProt Q71SY5)
UniProt Q71SY5, sequence (Q71SY5 whole entry, looked up): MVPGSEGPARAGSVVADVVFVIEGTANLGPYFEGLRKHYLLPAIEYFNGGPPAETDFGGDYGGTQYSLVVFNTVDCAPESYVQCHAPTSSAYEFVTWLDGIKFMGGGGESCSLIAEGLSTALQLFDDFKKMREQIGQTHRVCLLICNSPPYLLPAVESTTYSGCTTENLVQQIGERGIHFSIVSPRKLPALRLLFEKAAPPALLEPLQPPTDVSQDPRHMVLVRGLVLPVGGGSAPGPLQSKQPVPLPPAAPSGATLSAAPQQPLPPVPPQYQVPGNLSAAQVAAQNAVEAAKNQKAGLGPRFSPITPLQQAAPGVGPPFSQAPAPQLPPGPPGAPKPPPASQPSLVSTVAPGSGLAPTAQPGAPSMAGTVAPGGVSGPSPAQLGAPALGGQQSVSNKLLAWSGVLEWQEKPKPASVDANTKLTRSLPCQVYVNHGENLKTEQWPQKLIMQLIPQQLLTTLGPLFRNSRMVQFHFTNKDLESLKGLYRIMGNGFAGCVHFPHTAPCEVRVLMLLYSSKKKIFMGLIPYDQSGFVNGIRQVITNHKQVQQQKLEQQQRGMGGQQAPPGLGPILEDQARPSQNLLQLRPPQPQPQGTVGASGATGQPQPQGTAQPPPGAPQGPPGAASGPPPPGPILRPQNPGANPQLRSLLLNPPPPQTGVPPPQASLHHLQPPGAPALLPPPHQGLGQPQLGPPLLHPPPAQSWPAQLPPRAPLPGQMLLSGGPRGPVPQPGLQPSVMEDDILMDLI
active: vorinostat -0.294
inactive: silmitasertib 0.021 | [2] 0.024 | entospletinib 0.127

LEPROT (UniProt O15243)
UniProt O15243, sequence (O15243 whole entry, looked up): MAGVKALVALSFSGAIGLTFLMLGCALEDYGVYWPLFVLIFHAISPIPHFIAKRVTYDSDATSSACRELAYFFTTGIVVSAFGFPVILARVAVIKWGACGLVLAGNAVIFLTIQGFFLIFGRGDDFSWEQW
active: vorinostat -0.641
inactive: silmitasertib 0.167 | [2] -0.007 | entospletinib 0.115

KMT2B (UniProt Q9UMN6)
inactive: vorinostat 0.531 | [2] 0.211 | entospletinib 0.116
active: silmitasertib -0.76

MRPL22 (UniProt Q9NWU5)
inactive: silmitasertib 0.001 | [2] -0.007
active: vorinostat -0.687

MCUB (UniProt Q9NWR8)
inactive: vorinostat 0.129 | silmitasertib 0.057 | [2] 0.027

LY6E (UniProt Q16553)
inactive: [1] 0.165 | entospletinib -0.013

LIG4 (UniProt P49917)
inactive: [1] -0.041 | vorinostat -0.368 | silmitasertib 0.107 | [2] -0.039 | entospletinib 0.062

MAP3K6 (UniProt O95382)
inactive: [1] -0.088 | entospletinib -0.043

MDM1 (UniProt Q8TC05)
inactive: [1] 0.056 | vorinostat 0.085 | silmitasertib 0.093 | entospletinib -0.119

MAP4K4 isoform 6 (UniProt O95819)
inactive: vorinostat -0.134 | silmitasertib 0.02 | entospletinib 0.094
